Screening data from PubChem BioAssay.
FLuc modulator – inhibits or activates purified firefly luciferase, miR-21 counter-screen | purified FLuc, Km substrates, luminescence inhibition | Potency, µM (titrated, usually from 57.5 µM), without a hit: at the top dose activity change, negative = inhibition, hits mostly inhibitors | 360,000 tested, 6.9% active | AID 588342;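 also: plate controls were vehicle for no effect and reference inhibitor for full effect; nearly all actives have a fitted effect of over 55% in size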
Target sequence (P08659 whole entry, looked up): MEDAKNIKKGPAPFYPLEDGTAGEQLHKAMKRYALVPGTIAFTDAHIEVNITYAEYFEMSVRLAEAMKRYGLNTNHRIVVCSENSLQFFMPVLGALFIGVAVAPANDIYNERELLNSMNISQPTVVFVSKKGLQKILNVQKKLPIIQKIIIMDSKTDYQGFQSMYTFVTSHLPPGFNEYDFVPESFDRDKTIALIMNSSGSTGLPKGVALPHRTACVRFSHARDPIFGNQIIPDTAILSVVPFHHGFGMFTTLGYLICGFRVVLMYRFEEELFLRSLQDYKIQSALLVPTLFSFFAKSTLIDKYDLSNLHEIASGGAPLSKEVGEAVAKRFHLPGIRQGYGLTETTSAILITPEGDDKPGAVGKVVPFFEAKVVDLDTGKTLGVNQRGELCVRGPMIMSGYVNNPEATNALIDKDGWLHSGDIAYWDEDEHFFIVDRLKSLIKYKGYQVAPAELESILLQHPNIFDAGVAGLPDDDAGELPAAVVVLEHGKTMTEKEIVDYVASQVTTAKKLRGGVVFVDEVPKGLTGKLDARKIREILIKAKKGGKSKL
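Purified P. pyralis luciferase, 10 nM final, with Km-level 10 uM D-luciferin and 10 uM ATP in 50 mM Tris acetate pH 7.5, 10 mM Mg acetate, 0.01% Tween-20, 0.05% BSA; 6-point qHTS titration about 60 µM downward; luminescence read.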
NPC1 promoter act – NPC1 promoter activation | 320,000 tested, 2.4% active | AID 485313 | Huh7 NPC1 promoter luciferase reporter, 24 h | Potency, µM (top dose mostly 9.22 µM), for inactives: at the highest dose activation, actives largely listed as activators; also: % of control where 0% means no effect; nearly all actives have a fitted effect of over 60% in size
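NPC1 promoter–luciferase Huh7 cells; 24 h compound; luminescence.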
SMN2 splice up – SMN2 splice variant enhancement; HEK293 SMN2-luciferase splicing reporter, luminescence, 30-36 h; Potency, µM (top dose mostly 46.1 µM), for inactives: at the highest dose activity change, positive = activation, most hits filed as activators; 210,000 tested, 2.8% active; also: % of control where 0% means no effect; nearly all actives have a fitted effect of over 55% in size
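qHTS luciferase splicing reporter: luminescence rises when SMN2 exon 7 is included in transfected HEK293 cells. Compound exposure lasted 30-36 h at 37C, with 4.5 mM final sodium butyrate as control, followed by a ONE-Glo read.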
Rab9 prom act – activates the Rab9 promoter; Potency, µM (titrated, usually from 9.22 µM), without a hit: at the highest dose activation, negative = inhibition, hits mostly activators; Huh7 Rab9 promoter-luciferase reporter, luminescence, 24 h; 320,000 tested, 2.8% active; also: % of control where 0% means no effect; nearly all actives have a fitted effect of over 60% in size
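Using Huh7 cells stably transfected with Rab9 promoter–luciferase, compounds were incubated 24 h at 37 °C, 5% CO2; luciferase luminescence was read 10 min after reagent addition.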
ELG1 genotoxic – inducers of genotoxicity in HEK293T ELG1-luciferase cells. HEK293T ELG1-luciferase reporter, luminescence, 16 h. Potency, µM (titrated, usually from 46 µM), inactives show at the highest dose activity change, positive = activation, hits mostly activators. 330,000 tested, 1.3% active; also: % of control where 0% means no effect; nearly all actives have a fitted effect of over 60% in size
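Quantitative HTS format in 1536-well plates. HEK293T ELG1-luciferase reporter cells receive test compound and are incubated 16 hr at 37 °C, 5% CO2; ONE-Glo added, 30 min room temperature, then luminescence read.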
* marks the source's active call; other numbers are inactive results; ? = inconclusive; . = no result given; [ ] = remark or other dose. Sampled rows, rich in hits. Any-hit rate of the full collection: about 7.5%. Calls follow the shape of the dose curve; as a rule, active = well fitted curve in the direction sought with a large enough effect; inconclusive = small, poorly fitted or top-dose-only effect, or another doubt; inactive = no such curve, though single readings can be large; an effect the other way counts as inactive or inconclusive. Potency is read from the fitted curve at half-maximal effect.

SMILES	FLuc modulator	NPC1 promoter act	SMN2 splice up	Rab9 prom act	ELG1 genotoxic
COc1ccc(NC(=O)Nc2ccc3c(c2)CCC3)cc1	-13.2%	?	.	?	20.6µM*
CCOc1ccccc1CNC(=O)c1cnn(-c2ccc(C)cc2)c1-n1cccc1	-16.9%	.	.	.	.
CCN(C(=O)CCS(=O)(=O)c1ccc2c(c1)oc(=O)n2C)c1ccc(OC)cc1	0.6%	-2.1%	.	-7.3%	1.2%
c1ccc(C(Cc2nc(-c3ccccn3)no2)c2ccccc2)cc1	?	?	29.2%	?	4.3%
O=C(CN1C(=O)C(=O)N(C2CCCC2)C1=O)Nc1ccc(OC(F)F)cc1	3.0%	-0.1%	.	-4.0%	1.6%
Oc1ccc(/C=N/Nc2nn3cnnc3c3ccccc23)cc1	9.53µM*	?	.	2.2%	1.1%
CC(C)(C)c1ccc(OCC(=O)N/N=C/c2ccsc2)cc1	10.7µM*	0.2%	.	-2.3%	-0.5%
NNc1nc(-c2ccccc2)nc2sc3c(c12)CCCC3	0.536µM*	3.55µM*	-47.3%	2.24µM*	1.3µM*
Cc1ccc(S(=O)(=O)Oc2cc(S(=O)(=O)O)cc3cc(S(=O)(=O)O)cc(N)c23)cc1	.	.	2.4%[9.22 µM]	.	.
O=C(Nc1ccc(Br)cn1)c1cccc(S(=O)(=O)N2CCCC2)c1	.	.	.	.	-2.6%
Cc1nc2ccccc2nc1N/N=C/c1ccc(O)cc1	8.49µM*	-1.1%	.	24.7%	?
CCc1ccc(NS(=O)(=O)c2ccc(NC(=O)N3CCCC3)cc2)cc1	2.2%	.	.	.	.
COc1cccc(NC(=O)Nc2ccc3snnc3c2)c1	16.9µM*	.	19.2%	.	.
O=C(Nc1cccc(NC(=O)c2ccccc2Cl)c1)c1ccc([N+](=O)[O-])o1	21.3µM*	-15.6%	.	3.7%	-20.4%
COCC(C)N=C1NN=C(c2c[nH]c3ccccc23)CS1 (stereo not given)	21.3µM*	18.7%	.	?	?
COc1cccc(C(=O)NCCn2ccc3ccccc32)c1	19µM*	2.82µM*	7.94µM*	3.98µM*	?
C[C@H]([C@H](C)N1CC(=O)NC(=O)C1)N1CC(=O)NC(=O)C1	.	.	-9.9%	.	.
CN(C)CCN(C(=O)c1ccco1)c1nc2cc3c(cc2s1)OCCO3	-12.5%	18.1%	.	18.4%	18.3µM*
O=C(NCCSc1ccccc1)c1ccccc1Cl	7.57µM*	2.51µM*	11.2µM*	3.16µM*	13µM*
Cc1ccccc1C(=O)Nc1ccccc1C(=O)N/N=C\c1ccco1	?	0.5%	-3.5%	-5.2%	-0.7%
O=C(Nc1ccc(Cl)cc1)OCc1cncs1	15.1µM*	?	-26.2%	?	6.5%
CC(C)Cn1c(C23CC4CC(CC(C4)C2)C3)n[nH]c1=S	1.8%	-6.2%	.	-2.3%	-2.2%
Nc1nnc(SCCCOc2ccc(F)cc2)s1	15.1µM*	-4.5%	.	3.0%	-4.6%
O=C(Nc1nccs1)c1cccnc1	5.9%	-5.7%	.	6.9%	-2.9%
O=C(NCCC1CCCCN1S(=O)(=O)c1cccs1)C(=O)Nc1cccc(F)c1 (stereo not given)	-13.2%	1.6%	.	-1.0%	1.0%
SMILES	FLuc modulator	NPC1 promoter act	SMN2 splice up	Rab9 prom act	ELG1 genotoxic
CCCc1cc(C(=O)O)c2ccccc2n1	-1.0%	8.9%	-2.2%	6.9%	6.3%
CCOC(=O)Cc1csc(-n2sc3ccccc3c2=O)n1	9.53µM*	22.2%	-1.4%	28.1%	?
Cc1[nH]n2c(=O)c3c(nc2c1-c1ccc(Cl)cc1)CCC3	0.9%	-10.2%	.	-23.0%	-18.1%
Cc1ccc(OCC(=O)Nc2cccc(O)c2)cc1C	5.36µM*	?	-5.0%	?	?
CCOC(=O)c1sc(NC(=O)Nc2ccccc2F)nc1C	0.169µM*	?	-58.9%	0.447µM*	0.259µM*
CC(C)c1ccc(/C=N/NC(=O)C2CCCC2)cc1	12µM*	2µM*	.	2.51µM*	5.8µM*
COc1cc(/C=C/C(=O)OCC(=O)N2c3ccccc3NC(=O)C2(C)C)cc(OC)c1OC	-1.9%	0.2%	.	-5.2%	-0.1%
Clc1ccc(-n2nnc(-c3nccs3)n2)cc1Cl	1.9µM*	1.58µM*	.	0.891µM*	5.17µM*
O=C(Nc1cccc(OC(=O)c2ccco2)c1)c1ccco1	-5.8%	2.1%	0.4%	-1.2%	12.9%
NS(=O)(=O)c1nc(S(=O)(=O)O)c2[nH]cnc2n1	.	.	-6.3%[9.22 µM]	.	.
O=C(CSCc1ccc(F)cc1)N1CCN(c2ccc(Cl)cc2)CC1	-2.5%	.	.	.	.
Cc1ccc(/C=N/Nc2cccc(C(=O)O)c2)s1	0.953µM*	0.0891µM*	0.251µM*	0.0891µM*	?
COC(=O)C1(Cc2ccc(O)cc2)OC(=O)C(O)=C1c1ccc(O)cc1 (stereo not given)	?	-2.2%	.	-0.6%	-1.3%
COc1cccc(CC(=O)Nc2ccc(S(=O)(=O)N3CCCCC3)cc2)c1	.	.	.	.	-1.5%
O=C(NCCC1=CCCCC1)c1ccc(Cl)cc1	1.35µM*	0.316µM*	.	0.282µM*	?
CNc1sc(C(=O)c2ccccc2F)c(N)c1-c1nc2ccccc2s1	8.49µM*	3.98µM*	?	4.47µM*	?
COc1cc(/C=C2\CCc3c2nc2ccccc2c3C(=O)O)cc(OC)c1OC	0.849µM*	2µM*	.	3.55µM*	23.1µM*
CC1(NC(=O)CCc2nc3ccccc3c(=O)[nH]2)CCS(=O)(=O)C1 (stereo not given)	2.5%	-4.1%	.	-0.1%	2.3%
CN1CCc2c(sc3c2C(=O)NC(c2ccccc2)N3)C1 (stereo not given)	?	4.4%	13.4%	10.9%	0.2%
COc1cccc(C(=O)Nc2cccc(-c3nnc(-c4ccco4)o3)c2)c1	19µM*	-0.3%	-25.1%	9.6%	-31.6%
CCc1nn2c(=O)cc(COC(=O)c3ccccc3)nc2s1	16.9µM*	.	.	.	.
O=C(COC(=O)c1ncc(Cl)c(Cl)c1Cl)c1ccc(Cl)s1	12µM*	10.2%	17.0%	4.1%	0.8%
Cc1ccc(-c2noc(C3CCCCC3)n2)cc1	?	3.98µM*	22.1%	?	?
Cc1c(Cl)cccc1NC(=O)Nc1cc(C(C)(C)C)on1	?	1.3%	.	-1.7%	-2.7%
COc1cccc(NC(=O)NCCC2=CCCCC2)c1	15.1µM*	3.55µM*	14.1µM*	4.47µM*	?
O=C(O)c1ccc(S(=O)(=O)c2ccc(Sc3ccc(C(=O)O)c(C(=O)O)c3)cc2)cc1	10.7µM*	-6.6%	12.9%	-7.5%	0.0%
Cc1ccc2nc(NCCc3ccc(Cl)cc3)c3nncn3c2c1	0.2%	-2.4%	?	-1.6%	-0.2%
CN(C)c1ccc(/C=N/NC(N)=S)cc1[N+](=O)[O-]	-2.4%	-1.4%	27.2%	7.2%	7.6%
CSc1ccc(-c2nnn(Cc3ccccn3)n2)cc1	12µM*	3.98µM*	?	2.51µM*	?
O=S1(=O)CCC(NC(=S)N2CCOCC2)C1 (stereo not given)	12.0%	-4.6%	19.0%	-1.5%	4.7%
